Source: PubChem
DRD3 antagonist – D3 dopamine receptor (human) antagonism. D3R cells, DiscoveRx beta-arrestin luminescence, antagonist mode; stronger effect = lower value. 360,000 tested, 2.5% active. max response, negative = inhibition, %. AID 652054; in the data active = max response below about -50%; inconclusive = no clear call, values can overlap the other calls; also: % is scaled to controls: 0 for no effect and ±100 for the full control effect
Target sequence (P35462 whole entry, looked up): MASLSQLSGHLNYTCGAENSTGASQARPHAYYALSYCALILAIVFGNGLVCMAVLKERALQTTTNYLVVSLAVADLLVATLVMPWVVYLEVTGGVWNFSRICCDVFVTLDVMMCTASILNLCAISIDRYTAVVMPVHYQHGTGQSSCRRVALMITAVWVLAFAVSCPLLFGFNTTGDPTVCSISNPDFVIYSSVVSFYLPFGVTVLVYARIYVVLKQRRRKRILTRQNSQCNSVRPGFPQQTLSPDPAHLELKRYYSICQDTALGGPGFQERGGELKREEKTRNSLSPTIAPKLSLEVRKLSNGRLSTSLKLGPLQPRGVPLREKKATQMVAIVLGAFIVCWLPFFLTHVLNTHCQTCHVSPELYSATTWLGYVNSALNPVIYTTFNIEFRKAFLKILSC
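Cells plated overnight at 1500 cells/well, then exposed to library compounds with dopamine controls for 90 minutes at 37 degrees C. DiscoveRx reagent added for 30–60 minutes at room temperature; luminescence read, quantitative HTS format.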
Integrin act MD – activators of alpha7 integrin expression for muscular dystrophy; alpha7betagal myoblasts, beta-gal FDG fluorescence, 48 h; Potency, µM (series often up to 38.3 µM), for the others: at the highest dose activation, most hits filed as activators; 350,000 tested, 0.064% active;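 also: potency is read from the fitted curve at half-maximal effect; 100% = response of the positive control SU9516; nearly all actives have a fitted effect of over 60% in size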
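Alpha7betagal+/- myoblasts (passage 13) were plated 16-24 hr, then exposed to compounds (1:260 dilution of DMSO stock) for 48 hours at 37C. After MPER lysis, β-galactosidase reporter activity was read as FDG fluorescence (ex 480/em 540) after 30 minutes.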
DRD3 agonist – D3 dopamine receptor (human) agonism. D3R DiscoveRx beta-arrestin cells, luminescence, 90 min. AID 652048. 410,000 tested, 0.58% active. max activation, %; in the data active = max activation above about 30%; also: 0% is about no effect
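Cells at 1500/well, incubated overnight, then treated with pinned compounds (dopamine as control) for 90 min at 37 degrees C. DiscoveRx reagent added for 30 - 60 minutes at room temperature; luminescence read.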
ATXN2 expr inh – reduces ATXN2 reporter expression in HEK-293 cells; HEK-293 ATXN2-luciferase reporter, luminescence, 24 h; Potency, µM (series often up to 57 µM), for inactives: at the top dose activity change, negative = inhibition, hits mostly inhibitors; 360,000 tested, 0.72% active; AID 1745845; also: potency is read from the fitted curve at half-maximal effect; % is scaled to controls: 0 for no effect and ±100 for the full control effect; nearly all actives have a fitted effect of over 55% in size
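ATXN2-luciferase reporter cells (luciferase flanked by upstream and downstream ATXN2 gene portions) were treated 24 h at 37 °C with compounds at up to 57 uM. SteadyGlo luminescence gave expression; GF-AFC fluorescence gave viability.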
S2 tox – cell viability loss in ATXN counter-screen; S2 cells (HEK-293 line with an ATXN2-luciferase reporter) viability, CellTiter-Fluor protease fluorescence, 24 h; Potency, µM (doses to about 56.7 µM), usual class: cytotoxic; 400,000 tested, 0.49% active; AID 651635; also: potency is read from the fitted curve at half-maximal effect; nearly all actives have a fitted effect of over 40% in size
IL-1B inflam inh – blocks inflammasome-driven IL-1 beta release. THP-1 LPS/ATP IL-1B secretion, AlphaLISA, 16 h; stronger effect = lower value. activity change, % at 57.5 µM. 360,000 tested, 4.7% active; in the data active = activity change below about -50%; inconclusive = mostly about -30% to -49%; also: % is scaled to controls: 0 for no effect and ±100 for the full control effect
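THP-1 cells pretreated 1 hr with compounds (up to 57.5 uM final), then stimulated with LPS (250 ng/mL final) plus ATP (1.25 mM final); secreted IL-1B measured by AlphaLISA after 16 hr, decreased signal indicating inhibition.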
* = called active by the depositor; i = inactive; ? = inconclusive; · = no result given; [ ] = dose if it differs, or a comment. This is a sample that favours compounds with a hit; in the whole collection about 7% have one here. Unless noted, calls follow the shape of the dose curve; as a rule, active = well fitted curve in the direction sought with a large enough effect; inconclusive = small, poorly fitted or top-dose-only effect, or another doubt; inactive = no such curve, though single readings can be large; an effect the other way counts as inactive or inconclusive.

SMILES	DRD3 antagonist	Integrin act MD	DRD3 agonist	ATXN2 expr inh	S2 tox	IL-1B inflam inh
O=C(Nc1ccc(S(=O)(=O)N2CCCCC2)cc1)C1CC(=O)N(Cc2ccccc2)C1 (centres undefined)	13	3%	-1	1%	i	2
COc1ccccc1NC(=O)CSc1nncn1N	-8	9%	-8	1%	i	-7
CC(C)N(C(=O)[C@H]1C[C@H](CC(=O)NCC23CC4CC(CC(C4)C2)C3)C(=O)N2CCc3c([nH]c4ccc(Cl)cc34)[C@]12C)C(C)C	4	-40%	37*	?	?	-75*
O=C(CC1C(=O)NCCN1C(=O)Nc1ccc(C(F)(F)F)cc1)Nc1ccc(F)cc1 (centres undefined)	17	4%	4	-21%	i	?
CCCNCC1C(Oc2ccc(Cl)cc2)C(=O)N1c1ccccc1C (centres undefined)	-5	-19%	-28	-15%	i	-52*
CCOC(=O)[C@H]1[C@H]2COc3ccc(OC)cc3[C@@H]2N2C(=O)c3cc(OC)c(OC)cc3NC(=O)[C@@]12C	-61*	-10%	-11	?	i	-55*
O=C(CO/N=C/c1ccc(OC(F)F)cc1)NC1CCCC1	-3	0%	-7	-8%	i	-14
Cc1cccc(C)c1OCC(=O)N[C@@H](Cc1ccccc1)[C@@H](O)C[C@H](Cc1ccccc1)NC(=O)[C@H](C(C)C)N1CCCNC1=O	·	·	2	?	32µM*	·
O=[N+]([O-])c1cc(C(F)(F)F)ccc1NC1CCN(Cc2ccccc2)CC1	-74*	-24%	-30	-13%	i	-55*
COc1cccc(C(=O)NC2CCN(C(=O)N3CCCCC3)CC2)c1	?	11%	-2	-6%	i	38
Cc1nn(CCOc2cccc(Br)c2)c(C)c1[N+](=O)[O-]	-6	-25%	0	-11%	i	-2
COc1ccc(-c2nc(CSc3nnc(C)n4c3cc3occc34)c(C)o2)cc1OC	·	·	4	·	·	·
CCC(=O)N1CCc2cc(S(=O)(=O)NCCC(=O)Nc3ccc(OC)c(OC)c3)ccc21	·	·	1	6%	i	·
CC(C)n1nnnc1-c1cccc(Cl)c1	-51*	-2%	8	0%	i	0
Cc1nc2ccccc2nc1OCC(=O)NCc1ccc2c(c1)OCO2	-65*	-53%	1	-6%	i	3
CCOc1ccc(OCC)c(-c2c(=O)n(OCc3ccc(C(C)(C)C)cc3)c3ccccc3[n+]2[O-])c1	11	-27%	52*	2%	?	-29
N#Cc1ccc(C(S(=O)(=O)Cc2ccccc2)S(=O)(=O)Cc2ccccc2)cc1	0	-7%	3	·	i	-58*
O=C(c1cc(COc2cccc3cnccc23)on1)N1CCCC(CCCO)C1 (centres undefined)	39	0%	9	-38%	i	?
COC(=O)C1=C/C=C\CN(C(c2ccccc2)c2ccccc2)/C=C\1C(=O)OC	6	-4%	2	·	i	13
COC(=O)c1ccc(C2CC(=O)Nc3c2c(C)nn3-c2nc(C)cc(C)n2)cc1 (centres undefined)	·	·	-3	-4%	i	·
COc1ccccc1CNc1nc(NCCN2CCNC2=O)c2sccc2n1	6	·	-1	0%	?	41
CC(C)CNS(=O)(=O)c1cc(C(=O)OCC(=O)N2CCOCC2)c(Cl)cc1Cl	-7	-7%	9	2%	i	-95*
O=C(O)/C=C/C(=O)Nc1ccc(SC(F)(F)C(F)(F)C(F)(F)F)cc1	5	-15%	-6	45%	?	-54*
CCOC(=O)c1c(NC(=O)CSc2nc3ccc(OC)cc3[nH]2)sc2c1CC(C)(C)NC2(C)C	-6	-54%	-9	-23%	i	-94*
O=C(NC1CC(=O)N(c2cccc(F)c2)C1)c1cccs1 (centres undefined)	·	·	-25	·	·	·
COc1ccc(C2c3ccc4ccccc4c3Oc3ncn(CCCO)c(=N)c32)cc1 (centres undefined)	-2	-81%	17	25µM*	·	-69*
Cc1ccc(S(=O)(=O)CC(O)COc2ccc(F)cc2Cl)c(C)c1 (centres undefined)	14	14%	4	-18%	i	-145*
CCOC(=O)Cn1c(=O)oc2cc(S(=O)(=O)NC3CCCc4ccccc43)ccc21 (centres undefined)	8	1%	-1	-11%	i	26
